Laboratory results published in paper PMC7819943, “Rice protein-binding microarrays: a tool to detect cis-acting elements near promoter regions in rice”.
In all, about 39,000 sequences were measured (“fluorescence intensity (a.u.)”: median about 4,300, highest 2% from about 39,000 on). The sample as a whole holds a higher share of the highest values than the screen did.

These sequences were tested against T1, OsSMF1 (Oryza sativa, UniProt Q6ZLB0 1-436) (assay: protein-binding microarray (RPBM); PBS, 2% BSA, 51.3 ng/ul salmon testes DNA, 50 uM zinc acetate, 200 nM TF, 25 C, 1 h; high values mean tight binding). Conditions: protein: recombinant; tags: N-terminal polyhistidine and DsRed monomer fusion (pET32a); chain copies: 2; label: CyDye5-dUTP incorporated in the synthesized complementary strand; 3' TTTTT single-stranded linker to array surface; dsDNA, one strand shown.
T1 sequence: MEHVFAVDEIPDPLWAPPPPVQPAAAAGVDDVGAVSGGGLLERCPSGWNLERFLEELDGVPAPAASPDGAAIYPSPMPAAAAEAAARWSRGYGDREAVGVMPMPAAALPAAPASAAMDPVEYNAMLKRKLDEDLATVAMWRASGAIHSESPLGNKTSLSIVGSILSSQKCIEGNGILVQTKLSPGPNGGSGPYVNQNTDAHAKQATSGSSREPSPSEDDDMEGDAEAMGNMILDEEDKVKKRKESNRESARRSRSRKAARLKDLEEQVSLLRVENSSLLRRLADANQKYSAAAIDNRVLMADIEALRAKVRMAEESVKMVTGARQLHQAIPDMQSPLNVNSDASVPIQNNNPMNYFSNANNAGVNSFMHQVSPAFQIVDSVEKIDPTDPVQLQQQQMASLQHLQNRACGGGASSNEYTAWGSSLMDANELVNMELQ
Procedure, shortened: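 Transcription factors were made in E. coli BL21-CodonPlus as N-terminal fusions to a polyhistidine tag and DsRed, then purified on Ni–NTA. After primer extension with Cy5-dUTP and blocking with 2% BSA, a custom Agilent array was exposed for 1 h at 25 °C to 200 nM protein in PBS, 2% BSA, salmon testes DNA and 50 µM zinc acetate. Washed arrays were scanned on an Axon 4000B, and the binding signal is per-feature fluorescence intensity in arbitrary units.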
“ATTGTTTAGTATTGCGTTATGTTATGTTACTTTTGATACACGGAGTCACCTAGTGCAG” was tested, and the binding signal was 14400 fluorescence intensity (a.u.). For “ATTCACTTTCTTGATTACGTAGAAGCTTCAGTGTCTATTCCGGAGTCACCTAGTGCAG”, the binding signal was 3810 fluorescence intensity (a.u.). In the case of “ATACTTCCATTTGTGCCATACATTTTGTCATTTCGACCTGCGGAGTCACCTAGTGCAG”, the binding signal is reported as 3330 fluorescence intensity (a.u.). “GCCGTGAACCAAAGCTCTTGCCGTGCTGTGCCGTGCCGGTCGGAGTCACCTAGTGCAG” was tested, and the binding signal was 3220 fluorescence intensity (a.u.). For “CCATGTAAGTGTCACGTCAATGCCACGTGAGACGAAGACCCGGAGTCACCTAGTGCAG”, the binding signal was 12500 fluorescence intensity (a.u.). In the case of “GCTACTAAGGAGTACTACAATATTGCATCATCGTCATCATCGGAGTCACCTAGTGCAG”, the binding signal is reported as 6340 fluorescence intensity (a.u.). “GCATGCAGGGCATGGCGAGACGGTGACGTGCTCCAAGGCGCGGAGTCACCTAGTGCAG” was tested, and the binding signal was 4760 fluorescence intensity (a.u.). In the case of “ATCTTCTTCTTCATCGCTGTGCAGCTACACACTCTCACTGCGGAGTCACCTAGTGCAG”, the binding signal is reported as 3180 fluorescence intensity (a.u.). In the case of “GATGAGATGAGGGAGATACCATCAGACTTGCACCAGATGGCGGAGTCACCTAGTGCAG”, the binding signal is reported as 3660 fluorescence intensity (a.u.). With “TTCGGCGCAAATTTCTAATCATGATGTAATATAATTAGCTCGGAGTCACCTAGTGCAG” the binding signal was 3270 fluorescence intensity (a.u.). In the case of “GATATATATACGCGTTCATCAGCGTACGTTCTTATAGCTACGGAGTCACCTAGTGCAG”, the binding signal is reported as 40100 fluorescence intensity (a.u.). With “CCGTCGTGCTGGGTGTGGCGCCGGAGAAGAAGGCGCAGCACGGAGTCACCTAGTGCAG” the binding signal was 41700 fluorescence intensity (a.u.). “GCTAGCTAAGAGCGAGCTTCATTAACATACGAGACAGAGACGGAGTCACCTAGTGCAG” was tested, and the binding signal was 4530 fluorescence intensity (a.u.). With “CTTGCGATGCGTGGTGAGTGGTGACTGTAATGTAATGGAACGGAGTCACCTAGTGCAG” the binding signal was 3450 fluorescence intensity (a.u.). For “GAGTTTGATAGCTTAGCAGAAATAGTTTTGCTGACGTGGCCGGAGTCACCTAGTGCAG”, the binding signal was 40700 fluorescence intensity (a.u.). In the case of “AATGCTAAGGGACAACGTCAGCGGGTTAGTGCAAGGTAAGCGGAGTCACCTAGTGCAG”, the binding signal is reported as 6630 fluorescence intensity (a.u.). In the case of “GTTCCATTCCAATCCCATGAAAGCAACAGCGCTGCCTATCCGGAGTCACCTAGTGCAG”, the binding signal is reported as 35800 fluorescence intensity (a.u.). With “CATCGCCGCGCGTGCACCAGAGGACCAGACCGACCGGCGTCGGAGTCACCTAGTGCAG” the binding signal was 50200 fluorescence intensity (a.u.). For “GGAGAGGGAGCGGGAGAGGGAGGATTGGAGGATGTGGGGACGGAGTCACCTAGTGCAG”, the binding signal was 15400 fluorescence intensity (a.u.). In the case of “ACGGCTTCCTTACGTGGCACACGTAAGCCGTTGCTTGCTTCGGAGTCACCTAGTGCAG”, the binding signal is reported as 35100 fluorescence intensity (a.u.). “GAGGAGGAGGAGGCTGATGTGGCAGCCTGACATGTGGGGCCGGAGTCACCTAGTGCAG” was tested, and the binding signal was 7020 fluorescence intensity (a.u.). With “CTCCTCCCATGCGCCGCCACGTAGGATCGCGCGATCAGATCGGAGTCACCTAGTGCAG” the binding signal was 10300 fluorescence intensity (a.u.). With “CTTGTGGCCCATTAATGGCTCGCGTCGGCCTAATTTTGTGCGGAGTCACCTAGTGCAG” the binding signal was 4450 fluorescence intensity (a.u.). “CTGAGCTGCCACCTCCGCCGCCGCCAGCATGATGGCCTTGCGGAGTCACCTAGTGCAG” was tested, and the binding signal was 42500 fluorescence intensity (a.u.). With “AGTCCAAGAGCGTGACGCATGTTCGGTACCACGCGCACAACGGAGTCACCTAGTGCAG” the binding signal was 4740 fluorescence intensity (a.u.). “TGAGAGGTCTACATCATTACATGTCAAGACAAGACTACCACGGAGTCACCTAGTGCAG” was tested, and the binding signal was 4540 fluorescence intensity (a.u.). In the case of “GATCTAGCCGACTCGATCCCGCCGATGACGATTCCATCCCCGGAGTCACCTAGTGCAG”, the binding signal is reported as 39300 fluorescence intensity (a.u.). With “CGCAGTTGCTTCTGCAAAAGAGATTGATGACAAGGATCACCGGAGTCACCTAGTGCAG” the binding signal was 3530 fluorescence intensity (a.u.). With “TGTGACCGGTTTTGATTAGTTAAGGGACGCCGGGTATCTGCGGAGTCACCTAGTGCAG” the binding signal was 31600 fluorescence intensity (a.u.). In the case of “TTTTGGATTCCCTTTTCATCCATGGATGCATGTGTTCCTTCGGAGTCACCTAGTGCAG”, the binding signal is reported as 3220 fluorescence intensity (a.u.). With “CCAAACCCCACGCACGCCGCGTCGCCGCCTCCTCCTCTCCCGGAGTCACCTAGTGCAG” the binding signal was 3670 fluorescence intensity (a.u.). With “TGGGATGATCAAATGACTGCCACACTGTCATGTTCCTCTGCGGAGTCACCTAGTGCAG” the binding signal was 3610 fluorescence intensity (a.u.). For “CAGCAGCAGCAGCAGCCGCCGCCTCCGTCCGTCCGTCCGTCGGAGTCACCTAGTGCAG”, the binding signal was 3230 fluorescence intensity (a.u.). With “ACACATGGAACTTGTGCCATATATCTGTAGGTGTGAAAATCGGAGTCACCTAGTGCAG” the binding signal was 41300 fluorescence intensity (a.u.). For “TGTTTACGTCCAACGTTTAACCGCTCGTCTTATTTGAAATCGGAGTCACCTAGTGCAG”, the binding signal was 21000 fluorescence intensity (a.u.). In the case of “AAACTAGCCACGTTGGCGCCACGTCAGCCAAAACCGCCTTCGGAGTCACCTAGTGCAG”, the binding signal is reported as 33700 fluorescence intensity (a.u.). In the case of “ACCCATTTTCAGTGGCAGGGTTATTGACACCACACTCACACGGAGTCACCTAGTGCAG”, the binding signal is reported as 3140 fluorescence intensity (a.u.). For “AGTTCATTATCATCATGTAATGAATCATCATGAATCCAAACGGAGTCACCTAGTGCAG”, the binding signal was 3280 fluorescence intensity (a.u.). “TGTACATTGTTTGAACTAATCAGTAATCATCACAGTGGTTCGGAGTCACCTAGTGCAG” was tested, and the binding signal was 3160 fluorescence intensity (a.u.). “TCCGTGACACCGTGACAGCGTGGACGTTCATAACCTTCCACGGAGTCACCTAGTGCAG” was tested, and the binding signal was 9010 fluorescence intensity (a.u.). “AGCCAAAGCATTTGCCATCCGATGAGGGCGTACTATTAAACGGAGTCACCTAGTGCAG” was tested, and the binding signal was 28000 fluorescence intensity (a.u.). In the case of “AAAGCCTCGCCGCCATCTCTCTCCACCACCCAAAATTTCTCGGAGTCACCTAGTGCAG”, the binding signal is reported as 35600 fluorescence intensity (a.u.).
